Measurements as given in PubChem BioAssay (Tox21).
Values joined by “and” are separate entries in the source; they are usually repeats but may differ in a detail not shown here. Equal values may be shown once. Some structures have more than one record in an assay (separate samples or runs), and their calls can disagree. Active and inactive are the calls of the source. Where a call stands in place of a potency, no number is given. Unless noted, calls follow the shape of the dose curve; as a rule, active = well fitted curve in the direction sought with a large enough effect in the repeat runs; inconclusive = weak or mixed curves; inactive = no such curve, though single readings can be large; an effect the other way counts as inactive or inconclusive.

Key:
[1] = qHTS assay to identify small molecule antagonists of the glucocorticoid receptor (GR) signaling pathway - cell viability counter screen (AID 720693); also: nearly all actives have a fitted effect of over 55% in size
[2] = qHTS assay for identifying genotoxic compounds that show differential cytotoxicity against isogenic chicken DT40 cell lines with known DNA damage response pathways - wild type cell line (AID 743012); also: nearly all actives have a fitted effect of over 60% in size; also: potency is read from the fitted curve at half-maximal effect
Method in brief: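 Endpoint: CellTiter-Glo luminescence, 30 min RT. Cells: wild type DT40, 300/well. Exposure: compounds in DMSO, 40 h, 37 C/5% CO2, after ~0.5 h pre-incubation.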

[3] = qHTS assay for identifying genotoxic compounds that show differential cytotoxicity against isogenic chicken DT40 cell lines with known DNA damage response pathways - Rev3 mutant cell line (AID 743014); also: nearly all actives have a fitted effect of over 55% in size; also: potency is read from the fitted curve at half-maximal effect
[4] = qHTS assay for identifying genotoxic compounds that show differential cytotoxicity against isogenic chicken DT40 cell lines with known DNA damage response pathways - Rad54/Ku70 mutant cell line (AID 743015); also: nearly all actives have a fitted effect of over 60% in size; also: potency is read from the fitted curve at half-maximal effect
[5] = qHTS assay to identify small molecule antagonists of the androgen receptor (AR) signaling pathway - cell viability counter screen (AID 743033; also: nearly all actives have a fitted effect of over 45% in size; also: potency is read from the fitted curve at half-maximal effect)
[6] = qHTS assay to identify small molecule antagonists of the androgen receptor (AR) signaling pathway using the MDA cell line - cell viability counter screen (AID 743041; also: nearly all actives have a fitted effect of over 45% in size; also: potency is read from the fitted curve at half-maximal effect)
Method in brief: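 In this qHTS counter assay, fluorescence intensity after CellTiter-Fluor addition indicated viability of MDA-kb2 AR-luc cells given compounds and R1881 for 16 h at 37C.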

[7] = qHTS assay to identify small molecule antagonists of the thyroid receptor (TR) signaling pathway - cell viability counter screen (AID 743064); also: nearly all actives have a fitted effect of over 50% in size; also: potency is read from the fitted curve at half-maximal effect
Method in brief: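 GH3.TRE-Luc rat pituitary cells carrying a TRE-luciferase reporter were treated with compound plus 1 nM T3 (final) for 23.5 h at 37 °C. Viability was then read in the same wells by CellTiter-Fluor fluorescence after a further 30 min.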

[8] = test system: thyroid hormone receptor (rat, GH3 cells); experiment: qHTS assay to identify small molecule agonists of the thyroid receptor (TR) signaling pathway (AID 743066; calls by dose curve; also: potency is read from the fitted curve at half-maximal effect)
[9] = qHTS assay to identify small molecule antagonists of the estrogen receptor alpha (ER-alpha) signaling pathway - cell viability counter screen (AID 743074; calls by dose curve;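 also: HEK293 cells carrying ER-alpha-UAS-bla reporter stimulated with 17beta-estradiol; nearly all actives have a fitted effect of over 45% in size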; also: potency is read from the fitted curve at half-maximal effect)
[10] = qHTS assay to identify small molecule antagonists of the estrogen receptor alpha (ER-alpha) signaling pathway using the BG1 cell line - cell viability counter screen (AID 743081);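 also: compound given together with 17beta-estradiol as the ER stimulus; nearly all actives have a fitted effect of over 45% in size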; also: potency is read from the fitted curve at half-maximal effect
[11] = qHTS assay to identify small molecule antagonists of the thyroid receptor (TR) signaling pathway (AID 743065); also: nearly all actives have a fitted effect of over 55% in size; also: potency is read from the fitted curve at half-maximal effect
Method in brief: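 GH3.TRE-Luc rat pituitary cells carrying two TR response elements driving luciferase were plated for 4 h, given compound plus 1 nM T3 (final), and incubated 23.5 h at 37 C. ONE-Glo luminescence measured reporter inhibition; CellTiter-Fluor fluorescence tracked cytotoxicity.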

[12] = target: Estrogen receptor (Homo sapiens) (UniProt P03372); experiment: qHTS assay to identify small molecule antagonists of the estrogen receptor alpha (ER-alpha) signaling pathway (AID 743069; active = well fitted curve in the direction sought with a large enough effect in the signal ratio in the repeat runs, not every such curve was filed as active; inconclusive = weak or mixed curves, or effect the other way; inactive = no such curve, though single readings can be large or run the other way; the % refers to the signal ratio)
Method in brief: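 A 17beta-estradiol challenge was applied right after compound transfer to ER-alpha-UAS-bla HEK293 cells previously kept in charcoal-stripped serum. Plates stood 18 hr at 37C and 5% CO2; fluorescence was read following 2 hr FRET substrate loading at room temperature.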

[13] = target: Estrogen receptor (Homo sapiens) (UniProt P03372); experiment: qHTS assay to identify small molecule agonists of the estrogen receptor alpha (ER-alpha) signaling pathway (AID 743075; calls by dose curve; also: potency is read from the fitted curve at half-maximal effect)
[14] = target: Estrogen receptor (Homo sapiens) (UniProt P03372); experiment: qHTS assay to identify small molecule agonists of the estrogen receptor alpha (ER-alpha) signaling pathway using the BG1 cell line (AID 743079); also: nearly all actives have a fitted effect of over 20% in size; also: potency is read from the fitted curve at half-maximal effect
[15] = target: Aromatase (Homo sapiens) (UniProt P11511); experiment: qHTS assay to identify aromatase inhibitors (AID 743083); also: nearly all actives have a fitted effect of over 55% in size; also: potency is read from the fitted curve at half-maximal effect
[16] = qHTS assay to identify aromatase inhibitors - cell viability counter screen (AID 743084); also: potency is read from the fitted curve at half-maximal effect
[17] = target: Androgen receptor (Homo sapiens) (UniProt P10275); experiment: qHTS assay to identify small molecule antagonists of the androgen receptor (AR) signaling pathway (AID 743035; active = well fitted inhibition curve with a large enough effect in the signal ratio in the repeat runs, not every such curve was filed as active; inconclusive = weak or mixed curves, or effect the other way; inactive = no such curve, though single readings can be large or run the other way; the % refers to the signal ratio)
Method in brief: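 R1881 agonist challenge of a HEK293 UAS-beta-lactamase AR reporter line in the presence of compound (16 h, 37C); signal taken as FRET fluorescence after 2 h with LiveBLAzer B/G substrate at room temperature.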

[18] = target: Androgen receptor (Homo sapiens) (UniProt P10275); experiment: qHTS assay to identify small molecule agonists of the androgen receptor (AR) signaling pathway (AID 743036; active = well fitted activation curve with a large enough effect in the signal ratio in the repeat runs, with a control signal flat, not every such curve was filed as active; inconclusive = weak or mixed curves, or effect the other way; inactive = no such curve, though single readings can be large or run the other way; the % refers to the signal ratio)
Method in brief: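 HEK293 cells stably carrying a UAS-driven beta-lactamase reporter (GeneBLAzer AR-UAS-bla-GripTite) were plated at 2,000 cells/well, rested 4 h at 37C, then exposed to compounds in DMSO for 16 h. LiveBLAzer B/G FRET substrate was added for 2 h at room temperature; fluorescence read.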

[19] = target: Androgen receptor (Homo sapiens) (UniProt P10275); experiment: qHTS assay to identify small molecule antagonists of the androgen receptor (AR) signaling pathway using the MDA cell line (AID 743042; also: nearly all actives have a fitted effect of over 55% in size)
Method in brief: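 MDA-kb2 cells (human breast carcinoma, stably carrying an MMTV-luciferase reporter responsive to AR and GR) were plated at 3,000 cells/well and preincubated 5 hr at 37C, then given compound plus R1881 agonist for 16 h. ONE-Glo luminescence was read.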

[20] = qHTS assay to identify small molecule antagonists of the estrogen receptor alpha (ER-alpha) signaling pathway using the BG1 cell line (AID 743080; calls by dose curve;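 also: BG1 cells stimulated with 17beta-estradiol alongside compound; nearly all actives have a fitted effect of over 25% in size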); details: BG1Luc4E2 ERE-luciferase antagonist mode, luminescence; activity change, negative = inhibition: at 70.3 µM (top of the series)
Method in brief: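 Luminescence from a 4×ERE-luciferase reporter in BG1-Luc-4E2 cells served as read-out. Cells, pre-cultured 5 days in stripped-serum phenol-red-free medium, were exposed to compound with 17beta-estradiol co-stimulation for 21.5 h at 37 C.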

Chain of Androgen receptor (Homo sapiens) (P10275 whole entry, looked up): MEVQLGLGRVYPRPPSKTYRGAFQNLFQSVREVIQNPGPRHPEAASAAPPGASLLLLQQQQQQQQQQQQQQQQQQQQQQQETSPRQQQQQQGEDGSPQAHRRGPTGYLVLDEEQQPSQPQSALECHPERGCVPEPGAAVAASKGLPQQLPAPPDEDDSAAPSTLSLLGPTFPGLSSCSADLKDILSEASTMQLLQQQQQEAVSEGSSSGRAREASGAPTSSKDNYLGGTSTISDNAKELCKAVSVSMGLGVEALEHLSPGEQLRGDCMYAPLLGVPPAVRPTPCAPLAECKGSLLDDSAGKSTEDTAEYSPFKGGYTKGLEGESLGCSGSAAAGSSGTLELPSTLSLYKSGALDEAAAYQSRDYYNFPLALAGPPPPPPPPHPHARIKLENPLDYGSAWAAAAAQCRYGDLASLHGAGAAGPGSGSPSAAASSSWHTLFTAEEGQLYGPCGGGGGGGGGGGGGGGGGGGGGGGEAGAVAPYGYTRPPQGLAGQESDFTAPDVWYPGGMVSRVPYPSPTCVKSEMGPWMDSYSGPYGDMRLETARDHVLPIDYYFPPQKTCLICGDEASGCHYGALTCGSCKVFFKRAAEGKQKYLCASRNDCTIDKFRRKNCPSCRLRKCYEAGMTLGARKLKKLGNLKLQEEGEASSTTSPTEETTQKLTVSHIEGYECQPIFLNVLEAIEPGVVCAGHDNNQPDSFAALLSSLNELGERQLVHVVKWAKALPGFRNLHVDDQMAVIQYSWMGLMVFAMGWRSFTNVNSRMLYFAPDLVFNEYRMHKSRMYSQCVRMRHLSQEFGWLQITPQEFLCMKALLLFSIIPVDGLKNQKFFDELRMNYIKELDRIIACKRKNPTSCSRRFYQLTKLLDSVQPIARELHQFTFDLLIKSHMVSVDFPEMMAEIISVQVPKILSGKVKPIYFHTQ
Chain of Aromatase (Homo sapiens) (P11511 whole entry, looked up): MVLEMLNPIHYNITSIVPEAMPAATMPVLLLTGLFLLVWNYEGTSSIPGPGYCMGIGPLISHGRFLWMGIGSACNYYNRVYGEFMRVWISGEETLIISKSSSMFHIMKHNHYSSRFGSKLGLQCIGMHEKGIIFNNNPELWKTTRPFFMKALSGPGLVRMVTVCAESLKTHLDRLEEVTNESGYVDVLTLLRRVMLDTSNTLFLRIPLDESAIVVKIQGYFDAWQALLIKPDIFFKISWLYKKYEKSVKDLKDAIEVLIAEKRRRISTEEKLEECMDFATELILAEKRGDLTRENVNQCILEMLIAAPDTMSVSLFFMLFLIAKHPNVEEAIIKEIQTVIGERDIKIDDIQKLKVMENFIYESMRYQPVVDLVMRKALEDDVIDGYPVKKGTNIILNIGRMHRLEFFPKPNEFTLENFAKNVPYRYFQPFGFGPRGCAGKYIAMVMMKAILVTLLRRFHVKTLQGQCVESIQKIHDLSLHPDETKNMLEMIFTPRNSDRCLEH
Chain of Estrogen receptor (Homo sapiens) (P03372 whole entry, looked up): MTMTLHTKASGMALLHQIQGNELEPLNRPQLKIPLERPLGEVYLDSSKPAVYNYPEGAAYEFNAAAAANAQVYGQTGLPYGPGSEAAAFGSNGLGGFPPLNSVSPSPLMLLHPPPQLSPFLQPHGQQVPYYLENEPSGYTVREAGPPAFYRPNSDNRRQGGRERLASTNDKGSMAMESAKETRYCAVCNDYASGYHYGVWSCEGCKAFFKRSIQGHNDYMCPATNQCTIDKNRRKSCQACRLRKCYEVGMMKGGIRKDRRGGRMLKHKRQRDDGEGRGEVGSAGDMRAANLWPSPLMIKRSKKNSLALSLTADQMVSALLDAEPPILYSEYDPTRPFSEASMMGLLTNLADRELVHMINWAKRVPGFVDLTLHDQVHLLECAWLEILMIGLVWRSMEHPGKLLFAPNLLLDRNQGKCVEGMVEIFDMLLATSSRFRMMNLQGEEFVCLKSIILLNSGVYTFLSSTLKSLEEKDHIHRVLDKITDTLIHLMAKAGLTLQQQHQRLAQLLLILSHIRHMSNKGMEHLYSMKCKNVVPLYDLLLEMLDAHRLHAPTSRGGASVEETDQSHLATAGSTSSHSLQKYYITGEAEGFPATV

Row | SMILES | Potency [1] | Potency [2] | Potency [3] | Potency [4] | Potency [5] | Potency [6] | Potency [7] | Potency [8] | Potency [9] | Potency [10] | Potency [11] | Potency [12] | Potency [13] | Potency [14] | Potency [15] | Potency [16] | Potency [17] | outcome [18] | Potency [19] | Potency [20]
1 | CC(=O)Nc1c(I)c(NC(C)=O)c(I)c(C(=O)O)c1I | inactive | inactive | inactive | inactive | inactive | inactive | inactive | inactive | inactive | inactive | – | – | – | – | – | – | – | – | – | –
2 | Nc1c2c(nc3ccccc13)CCCC2 | inactive | inactive and 27.3 µM (active) | inactive and 27.3 µM (active) | inactive and 19.3 µM (active) | inactive | inactive | inactive | inactive | inactive | inactive | inactive | inactive | inactive | inactive and 24.3 µM (active) | inactive | inactive | – | – | – | –
3 | CCCC[P+](CCCC)(CCCC)CCCC | inactive | 1.08 µM (active) and 7.84 µM (active) and 4.33 µM (active) | 684 nM (active) and 3.93 µM (active) | 609 nM (active) and 3.5 µM (active) | inactive | inactive | inactive | inactive | inactive | inactive | inactive | – | – | – | inactive | inactive | – | – | – | –
4 | CCCCOC(=O)c1ccc(O)cc1 | inactive | inactive | inactive and 61.1 µM (active) | inactive and 61.1 µM (active) | inactive | inactive | inactive | inactive | inactive | inactive | inactive | – | – | – | inactive | inactive | inactive | inactive | inactive | –
5 | Nc1c(N=Nc2ccc(-c3ccc(N=Nc4cc(S(=O)(=O)O)c5ccccc5c4N)cc3)cc2)cc(S(=O)(=O)O)c2ccccc12 | inactive | inactive and 6.85 µM (active) | inactive and 34.3 µM (active) | 54.4 µM (active) | inactive | 26.6 µM (active) and 30.6 µM (active) | 16.8 µM (active) and 27.3 µM (active) | inactive | inactive | 13.3 µM (active) and 24.3 µM (active) | 10.6 µM (active) and 30.6 µM (active) | – | – | – | – | 13.3 µM (active) and 4.32 µM (active) | – | – | – | –
6 | NC1CCCCC1 | inactive | inactive | 54.8 µM (active) and inactive | 61.5 µM (active) and inactive | inactive | inactive | inactive | inactive | inactive | inactive | inactive | inactive | inactive | inactive | inactive | inactive | – | – | – | inactive
7 | CCOC(N)=O | inactive | inactive | inactive | inactive | inactive | inactive | inactive | inactive | inactive | inactive | inactive | inactive | inactive | inactive | inactive | inactive | – | – | – | inactive
8 | F[B-](F)(F)F | inactive | inactive | inactive | inactive | inactive | inactive | inactive | inactive | inactive | inactive | inactive | – | – | – | inactive | inactive | – | – | – | –
9 | CN(C)C(=S)SC(=S)N(C)C | inactive | 944 nM (active) and 1.11 µM (active) and 172 nM (active) | 1.19 µM (active) and 886 nM (active) and 96.9 nM (active) | 750 nM (active) and 789 nM (active) and 96.9 nM (active) | 7.56 µM (active) and 1.42 µM (active) and 2.75 µM (active) | 6.99 µM (active) and 6.27 µM (active) and 1.22 µM (active) | 2.11 µM (active) and 1.98 µM (active) and 433 nM (active) | inactive | inactive and 49 µM (active) | inactive | 1.68 µM (active) and 1.57 µM (active) and 306 nM (active) | – | – | – | 2.98 µM (active) and 994 nM (active) and 243 nM (active) | 3.35 µM (active) and 994 nM (active) and 486 nM (active) | – | – | – | –
10 | O=C1O[C@H]([C@@H](O)CO)C(O)=C1O | inactive | inactive and 54.5 µM (active) | inactive and 21.7 µM (active) | inactive and 48.6 µM (active) | inactive | inactive | inactive | inactive and 34.3 µM (active) | inactive | inactive | – | – | – | – | inactive | inactive | – | – | – | –
11 | O=C1NC(=O)C(c2ccccc2)(c2ccccc2)N1 | inactive | inactive | inactive | inactive | inactive | inactive | inactive | inactive | inactive | inactive | inactive | – | – | – | inactive | inactive | – | – | – | –
12 | Cc1cccc(C)c1 | inactive | inactive | inactive | inactive | inactive | inactive | inactive | inactive | inactive | inactive | inactive | inactive | inactive and 1.34 µM [inconclusive] (active) | inactive and 26.5 µM (active) | inactive | inactive | – | – | – | inactive
